What all share (test): DAPPL (digital affinity profiling via proximity ligation, sequencing); 10 mM Tris-HCl pH 7.5, 50 mM NaCl, 1 mM DTT, 4% glycerol, room temperature, 30 min; GST-TFs on glutathione beads, 16-mer random dsDNA library, 0.1% formaldehyde crosslink after washing; high values mean tight binding
The target of one assay is T1, FLI1 (Homo sapiens, UniProt Q01543 1-452).
T1 sequence: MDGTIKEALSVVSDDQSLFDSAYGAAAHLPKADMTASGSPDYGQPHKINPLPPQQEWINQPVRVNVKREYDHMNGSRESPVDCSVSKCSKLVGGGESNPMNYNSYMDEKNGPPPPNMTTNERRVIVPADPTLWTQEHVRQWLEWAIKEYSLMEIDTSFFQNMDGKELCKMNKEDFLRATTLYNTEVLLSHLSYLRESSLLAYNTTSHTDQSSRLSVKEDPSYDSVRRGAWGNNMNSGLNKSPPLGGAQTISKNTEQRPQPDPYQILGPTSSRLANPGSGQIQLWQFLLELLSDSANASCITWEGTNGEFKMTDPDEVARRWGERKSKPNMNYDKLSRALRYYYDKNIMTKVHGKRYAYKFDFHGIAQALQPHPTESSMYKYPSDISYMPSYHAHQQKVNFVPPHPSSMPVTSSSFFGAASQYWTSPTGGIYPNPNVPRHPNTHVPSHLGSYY
As to conditions: protein: recombinant; tags: N-terminal GST; dsDNA, one strand shown. An outline of the steps: (§1)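 Pools were built from human transcription factors expressed in yeast as GST fusions, captured on glutathione beads and DNA-barcoded, along with a tag-only sample. Incubation with 200 nmole of a 16-mer random double-stranded DNA library lasted 30 min at room temperature in Tris/NaCl/DTT/glycerol buffer, and was followed by washing, 0.1% formaldehyde crosslinking, proximity ligation, PCR amplification and Illumina NextSeq500 sequencing. Binding signal is the quotient of each hexamer's read frequency for a factor and its frequency for the tag-only sample.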

For a further assay, the target named is T2, ELK1 (Homo sapiens, UniProt P19419 1-428).
T2 sequence: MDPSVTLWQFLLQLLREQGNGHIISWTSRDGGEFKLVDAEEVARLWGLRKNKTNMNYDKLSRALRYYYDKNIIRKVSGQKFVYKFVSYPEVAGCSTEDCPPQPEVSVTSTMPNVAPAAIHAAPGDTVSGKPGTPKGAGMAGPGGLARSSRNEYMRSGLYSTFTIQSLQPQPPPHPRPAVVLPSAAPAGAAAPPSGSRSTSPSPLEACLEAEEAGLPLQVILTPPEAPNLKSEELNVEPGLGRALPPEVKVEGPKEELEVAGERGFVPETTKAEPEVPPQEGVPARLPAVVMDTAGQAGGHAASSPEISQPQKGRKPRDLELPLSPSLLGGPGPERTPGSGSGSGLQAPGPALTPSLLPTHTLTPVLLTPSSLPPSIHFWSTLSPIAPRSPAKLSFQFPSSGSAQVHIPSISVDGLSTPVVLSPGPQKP
As to conditions: protein: recombinant; tags: N-terminal GST; dsDNA, one strand shown. Summed up:
as §1

The target in the next assay is T3, GABPA (Homo sapiens, UniProt Q06546 1-454).
T3 sequence: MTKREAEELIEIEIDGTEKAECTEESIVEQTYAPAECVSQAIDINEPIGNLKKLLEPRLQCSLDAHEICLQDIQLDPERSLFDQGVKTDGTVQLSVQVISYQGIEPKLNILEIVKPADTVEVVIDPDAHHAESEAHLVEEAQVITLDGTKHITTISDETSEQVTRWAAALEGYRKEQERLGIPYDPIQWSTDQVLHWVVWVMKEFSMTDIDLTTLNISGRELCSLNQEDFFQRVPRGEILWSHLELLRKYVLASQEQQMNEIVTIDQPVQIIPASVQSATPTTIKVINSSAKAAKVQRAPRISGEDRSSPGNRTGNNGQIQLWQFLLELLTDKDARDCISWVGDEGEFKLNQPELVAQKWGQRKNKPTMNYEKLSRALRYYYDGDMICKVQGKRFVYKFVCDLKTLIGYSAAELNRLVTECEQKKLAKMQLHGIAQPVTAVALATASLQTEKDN
The note with it: protein: recombinant; tags: N-terminal GST; dsDNA, one strand shown. An outline of the steps: as §1

The target of the next assay is T4, ERG (Homo sapiens, UniProt P11308 1-479).
T4 sequence: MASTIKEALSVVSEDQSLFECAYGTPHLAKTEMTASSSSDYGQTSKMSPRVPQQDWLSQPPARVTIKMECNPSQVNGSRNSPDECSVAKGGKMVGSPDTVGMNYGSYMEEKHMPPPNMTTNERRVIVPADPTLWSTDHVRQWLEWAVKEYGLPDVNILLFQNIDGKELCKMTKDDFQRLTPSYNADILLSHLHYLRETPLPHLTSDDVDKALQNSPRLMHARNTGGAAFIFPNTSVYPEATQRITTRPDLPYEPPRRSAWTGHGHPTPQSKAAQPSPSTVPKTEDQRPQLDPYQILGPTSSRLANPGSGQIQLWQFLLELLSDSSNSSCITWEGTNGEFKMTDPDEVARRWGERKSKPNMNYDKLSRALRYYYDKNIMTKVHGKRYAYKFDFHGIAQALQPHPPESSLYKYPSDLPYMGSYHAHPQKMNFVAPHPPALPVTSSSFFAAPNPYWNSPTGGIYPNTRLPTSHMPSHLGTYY
As to conditions: protein: recombinant; tags: N-terminal GST; dsDNA, one strand shown. Summed up: as §1

The next assay addresses ELF1 (Homo sapiens, UniProt P32519 1-619). The note with it: protein: recombinant; tags: N-terminal GST; dsDNA, one strand shown. Summed up:
as §1

A further assay deals with T5, EHF (Homo sapiens, UniProt Q9NZC4 1-300).
T5 sequence: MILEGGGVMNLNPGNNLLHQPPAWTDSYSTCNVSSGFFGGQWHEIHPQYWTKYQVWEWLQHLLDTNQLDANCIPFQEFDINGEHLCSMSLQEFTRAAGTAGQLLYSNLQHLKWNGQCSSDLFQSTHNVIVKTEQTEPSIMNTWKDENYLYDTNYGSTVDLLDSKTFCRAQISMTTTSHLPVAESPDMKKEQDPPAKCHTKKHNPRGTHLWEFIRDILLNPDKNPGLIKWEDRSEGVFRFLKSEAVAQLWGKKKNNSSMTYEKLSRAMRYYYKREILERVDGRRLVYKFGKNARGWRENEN
The note with it: protein: recombinant; tags: N-terminal GST; dsDNA, one strand shown. Summed up:
as §1

A further assay addresses SPI1 (Homo sapiens, UniProt P17947 1-270). The note with it: protein: recombinant; tags: N-terminal GST; dsDNA, one strand shown. Summed up:
as §1

The target of the next assay is SPIB (Homo sapiens, UniProt Q01892 1-262). As to conditions: protein: recombinant; tags: N-terminal GST; dsDNA, one strand shown. An outline of the steps:
as §1

In another assay the target is T6, ELK3 (Homo sapiens, UniProt P41970 1-407).
T6 sequence: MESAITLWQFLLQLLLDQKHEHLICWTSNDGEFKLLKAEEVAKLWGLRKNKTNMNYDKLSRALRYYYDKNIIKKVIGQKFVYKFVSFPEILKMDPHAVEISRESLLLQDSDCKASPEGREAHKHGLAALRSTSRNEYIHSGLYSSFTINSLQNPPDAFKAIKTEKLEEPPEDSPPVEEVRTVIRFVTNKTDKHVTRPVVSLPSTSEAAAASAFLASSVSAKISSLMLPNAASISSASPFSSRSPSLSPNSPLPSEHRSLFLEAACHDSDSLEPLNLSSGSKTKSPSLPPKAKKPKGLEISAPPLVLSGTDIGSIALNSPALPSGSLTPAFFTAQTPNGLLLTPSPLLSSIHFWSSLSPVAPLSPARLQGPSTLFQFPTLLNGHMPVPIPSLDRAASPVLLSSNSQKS
The note with it: protein: recombinant; tags: N-terminal GST; dsDNA, one strand shown. Summed up:
as §1

The next assay addresses T7, FEV (Homo sapiens, UniProt Q99581 1-238).
T7 sequence: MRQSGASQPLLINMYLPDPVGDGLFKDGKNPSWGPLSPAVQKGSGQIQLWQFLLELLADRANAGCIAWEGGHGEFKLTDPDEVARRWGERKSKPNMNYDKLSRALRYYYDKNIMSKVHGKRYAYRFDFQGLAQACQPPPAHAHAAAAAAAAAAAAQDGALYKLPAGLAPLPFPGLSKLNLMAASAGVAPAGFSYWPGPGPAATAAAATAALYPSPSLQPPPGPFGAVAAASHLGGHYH
The note with it: protein: recombinant; tags: N-terminal GST; dsDNA, one strand shown. An outline of the steps: as §1

For a further assay, the target named is ETV5 (Homo sapiens, UniProt P41161 1-510). As to conditions: protein: recombinant; tags: N-terminal GST; dsDNA, one strand shown. Summed up: as §1
Chain of ETV5 (P41161 whole entry): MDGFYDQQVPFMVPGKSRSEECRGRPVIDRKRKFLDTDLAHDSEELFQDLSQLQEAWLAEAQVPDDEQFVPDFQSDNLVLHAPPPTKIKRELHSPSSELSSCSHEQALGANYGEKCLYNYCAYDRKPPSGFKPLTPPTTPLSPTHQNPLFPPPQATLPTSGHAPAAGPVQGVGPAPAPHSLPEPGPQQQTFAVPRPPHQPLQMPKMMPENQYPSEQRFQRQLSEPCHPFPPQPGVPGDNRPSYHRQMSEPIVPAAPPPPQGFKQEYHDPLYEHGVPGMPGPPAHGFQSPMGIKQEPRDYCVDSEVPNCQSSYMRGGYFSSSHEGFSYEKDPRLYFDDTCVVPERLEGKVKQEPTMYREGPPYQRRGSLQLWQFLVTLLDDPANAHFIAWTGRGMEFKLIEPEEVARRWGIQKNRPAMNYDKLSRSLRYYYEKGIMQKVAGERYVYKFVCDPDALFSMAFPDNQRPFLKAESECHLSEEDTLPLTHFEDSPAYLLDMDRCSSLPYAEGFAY
The target in the next assay is HSF1 (Homo sapiens, UniProt Q00613 1-529). The note with it: protein: recombinant; tags: N-terminal GST; chain copies: 3; dsDNA, one strand shown. An outline of the steps: as §1
Chain of HSF1 (Q00613 whole entry): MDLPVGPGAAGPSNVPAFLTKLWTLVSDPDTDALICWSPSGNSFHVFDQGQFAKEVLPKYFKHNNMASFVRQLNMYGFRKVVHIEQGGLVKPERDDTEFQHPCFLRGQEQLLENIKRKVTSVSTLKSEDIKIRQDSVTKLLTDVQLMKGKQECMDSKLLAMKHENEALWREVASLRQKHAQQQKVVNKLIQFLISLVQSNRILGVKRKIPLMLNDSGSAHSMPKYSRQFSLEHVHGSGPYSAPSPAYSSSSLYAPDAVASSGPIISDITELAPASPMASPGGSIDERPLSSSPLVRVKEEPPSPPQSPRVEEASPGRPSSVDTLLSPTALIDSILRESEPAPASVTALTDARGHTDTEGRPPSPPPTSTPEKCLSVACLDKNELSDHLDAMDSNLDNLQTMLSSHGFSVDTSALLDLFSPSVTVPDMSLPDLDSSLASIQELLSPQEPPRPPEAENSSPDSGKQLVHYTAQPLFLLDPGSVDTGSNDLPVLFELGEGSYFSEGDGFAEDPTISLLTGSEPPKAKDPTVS
The target of the next assay is T8, SPIC (Homo sapiens, UniProt Q8N5J4 1-248).
T8 sequence: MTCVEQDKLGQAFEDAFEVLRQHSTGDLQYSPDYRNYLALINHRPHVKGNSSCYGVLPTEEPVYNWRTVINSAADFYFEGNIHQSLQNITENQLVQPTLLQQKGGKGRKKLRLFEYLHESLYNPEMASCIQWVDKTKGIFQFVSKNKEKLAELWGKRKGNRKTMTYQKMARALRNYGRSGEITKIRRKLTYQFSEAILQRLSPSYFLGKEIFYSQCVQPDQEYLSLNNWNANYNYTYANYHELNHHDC
As to conditions: protein: recombinant; tags: N-terminal GST; dsDNA, one strand shown. Summed up: as §1

For a further assay, the target named is ELF4 (Homo sapiens, UniProt Q99607 1-663). As to conditions: protein: recombinant; tags: N-terminal GST; dsDNA, one strand shown. An outline of the steps:
as §1

The next assay deals with T9, ELK4 (Homo sapiens, UniProt P28324-2 1-405).
T9 sequence: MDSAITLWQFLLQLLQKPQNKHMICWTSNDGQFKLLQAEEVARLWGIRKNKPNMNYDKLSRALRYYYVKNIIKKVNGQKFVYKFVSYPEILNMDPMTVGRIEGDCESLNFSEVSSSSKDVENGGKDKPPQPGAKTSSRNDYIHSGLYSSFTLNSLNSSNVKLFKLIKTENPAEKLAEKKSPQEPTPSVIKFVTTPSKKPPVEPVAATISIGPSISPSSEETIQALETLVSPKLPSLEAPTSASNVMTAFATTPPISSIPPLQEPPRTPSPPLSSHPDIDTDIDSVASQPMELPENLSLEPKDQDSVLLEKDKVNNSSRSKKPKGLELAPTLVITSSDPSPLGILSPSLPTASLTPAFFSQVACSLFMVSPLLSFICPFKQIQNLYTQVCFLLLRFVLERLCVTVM
As to conditions: protein: recombinant; tags: N-terminal GST; dsDNA, one strand shown. An outline of the steps:
as §1

The next assay deals with T10, ETV2 (Homo sapiens, UniProt O00321 1-342).
T10 sequence: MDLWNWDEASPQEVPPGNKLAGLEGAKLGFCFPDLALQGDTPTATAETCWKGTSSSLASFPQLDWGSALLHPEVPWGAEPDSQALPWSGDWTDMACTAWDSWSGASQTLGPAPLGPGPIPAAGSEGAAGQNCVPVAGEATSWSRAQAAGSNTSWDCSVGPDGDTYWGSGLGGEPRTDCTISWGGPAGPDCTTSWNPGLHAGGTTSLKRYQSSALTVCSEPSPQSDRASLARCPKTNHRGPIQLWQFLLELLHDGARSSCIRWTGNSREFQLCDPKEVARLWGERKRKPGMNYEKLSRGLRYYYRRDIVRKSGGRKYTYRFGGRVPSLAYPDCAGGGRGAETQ
The note with it: protein: recombinant; tags: N-terminal GST; dsDNA, one strand shown. An outline of the steps:
as §1

A further assay concerns the target T11, ELF3 (Homo sapiens, UniProt P78545 1-371).
T11 sequence: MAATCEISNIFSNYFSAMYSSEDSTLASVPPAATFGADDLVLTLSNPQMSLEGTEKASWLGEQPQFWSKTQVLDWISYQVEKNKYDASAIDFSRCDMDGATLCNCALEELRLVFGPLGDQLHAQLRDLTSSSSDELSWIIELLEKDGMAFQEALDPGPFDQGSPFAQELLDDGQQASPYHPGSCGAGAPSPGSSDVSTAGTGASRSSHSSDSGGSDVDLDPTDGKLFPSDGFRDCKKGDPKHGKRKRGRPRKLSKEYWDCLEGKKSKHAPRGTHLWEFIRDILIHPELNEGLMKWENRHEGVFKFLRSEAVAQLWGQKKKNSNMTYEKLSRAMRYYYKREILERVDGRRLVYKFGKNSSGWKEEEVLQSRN
As to conditions: protein: recombinant; tags: N-terminal GST; dsDNA, one strand shown. Summed up:
as §1

In another assay the target is CRX (Homo sapiens, UniProt O43186 1-299). As to conditions: protein: recombinant; tags: N-terminal GST; dsDNA, one strand shown. Summed up:
as §1

For a further assay, the target named is ETV1 (Homo sapiens, UniProt P50549 1-477). As to conditions: protein: recombinant; tags: N-terminal GST; dsDNA, one strand shown. Summed up:
as §1

This passage reports binding signal results from publication PMC7862700, “An all-to-all approach to the identification of sequence-specific readers for epigenetic DNA modifications on cytosine”.

Chain of CRX (O43186 whole entry): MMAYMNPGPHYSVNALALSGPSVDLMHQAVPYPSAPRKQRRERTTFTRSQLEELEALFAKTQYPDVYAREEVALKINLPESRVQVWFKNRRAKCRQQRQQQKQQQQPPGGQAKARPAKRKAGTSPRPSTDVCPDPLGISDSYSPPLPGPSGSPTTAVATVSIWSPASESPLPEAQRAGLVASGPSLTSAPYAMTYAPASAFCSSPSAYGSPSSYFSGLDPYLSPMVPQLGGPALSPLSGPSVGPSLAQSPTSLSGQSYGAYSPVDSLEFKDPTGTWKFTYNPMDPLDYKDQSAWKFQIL
Chain of ELF4 (Q99607 whole entry): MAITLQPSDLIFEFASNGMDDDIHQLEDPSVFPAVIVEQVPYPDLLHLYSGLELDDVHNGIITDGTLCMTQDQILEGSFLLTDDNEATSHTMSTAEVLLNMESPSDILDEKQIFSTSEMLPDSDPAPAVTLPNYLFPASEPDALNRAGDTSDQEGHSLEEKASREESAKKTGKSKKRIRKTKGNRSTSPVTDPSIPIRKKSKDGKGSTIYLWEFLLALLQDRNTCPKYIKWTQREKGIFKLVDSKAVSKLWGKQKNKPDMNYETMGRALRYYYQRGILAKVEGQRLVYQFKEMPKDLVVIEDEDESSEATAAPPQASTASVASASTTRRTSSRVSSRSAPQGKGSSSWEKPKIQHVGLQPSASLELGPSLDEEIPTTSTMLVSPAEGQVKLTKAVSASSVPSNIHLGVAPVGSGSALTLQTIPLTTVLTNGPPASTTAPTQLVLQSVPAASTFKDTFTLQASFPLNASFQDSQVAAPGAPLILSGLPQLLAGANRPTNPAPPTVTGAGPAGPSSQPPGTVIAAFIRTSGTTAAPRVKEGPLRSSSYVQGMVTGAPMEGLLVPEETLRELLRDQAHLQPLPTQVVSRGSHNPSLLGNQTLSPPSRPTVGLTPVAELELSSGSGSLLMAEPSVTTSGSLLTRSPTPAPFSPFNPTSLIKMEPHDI
Chain of ETV1 (P50549 whole entry): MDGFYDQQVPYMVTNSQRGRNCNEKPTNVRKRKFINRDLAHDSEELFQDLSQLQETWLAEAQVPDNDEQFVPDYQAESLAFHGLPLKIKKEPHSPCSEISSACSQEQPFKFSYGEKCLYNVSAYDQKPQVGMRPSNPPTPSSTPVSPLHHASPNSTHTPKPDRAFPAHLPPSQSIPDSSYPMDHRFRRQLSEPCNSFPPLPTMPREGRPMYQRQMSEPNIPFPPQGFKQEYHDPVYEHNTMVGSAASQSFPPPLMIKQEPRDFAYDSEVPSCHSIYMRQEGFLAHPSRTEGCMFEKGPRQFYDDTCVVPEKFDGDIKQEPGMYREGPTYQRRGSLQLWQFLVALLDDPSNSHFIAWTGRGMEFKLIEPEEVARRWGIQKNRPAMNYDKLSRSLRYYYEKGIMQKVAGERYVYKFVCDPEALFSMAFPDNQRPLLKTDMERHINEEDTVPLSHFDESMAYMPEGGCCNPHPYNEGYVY
Chain of SPIB (Q01892 whole entry): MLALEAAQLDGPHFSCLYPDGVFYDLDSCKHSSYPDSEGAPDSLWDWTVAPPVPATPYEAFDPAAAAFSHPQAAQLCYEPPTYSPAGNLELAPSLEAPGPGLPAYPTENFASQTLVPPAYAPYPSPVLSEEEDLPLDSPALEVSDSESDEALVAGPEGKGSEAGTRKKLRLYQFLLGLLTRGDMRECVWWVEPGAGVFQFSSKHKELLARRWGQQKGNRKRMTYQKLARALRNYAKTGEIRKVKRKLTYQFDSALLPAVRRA
Chain of ELF1 (P32519 whole entry): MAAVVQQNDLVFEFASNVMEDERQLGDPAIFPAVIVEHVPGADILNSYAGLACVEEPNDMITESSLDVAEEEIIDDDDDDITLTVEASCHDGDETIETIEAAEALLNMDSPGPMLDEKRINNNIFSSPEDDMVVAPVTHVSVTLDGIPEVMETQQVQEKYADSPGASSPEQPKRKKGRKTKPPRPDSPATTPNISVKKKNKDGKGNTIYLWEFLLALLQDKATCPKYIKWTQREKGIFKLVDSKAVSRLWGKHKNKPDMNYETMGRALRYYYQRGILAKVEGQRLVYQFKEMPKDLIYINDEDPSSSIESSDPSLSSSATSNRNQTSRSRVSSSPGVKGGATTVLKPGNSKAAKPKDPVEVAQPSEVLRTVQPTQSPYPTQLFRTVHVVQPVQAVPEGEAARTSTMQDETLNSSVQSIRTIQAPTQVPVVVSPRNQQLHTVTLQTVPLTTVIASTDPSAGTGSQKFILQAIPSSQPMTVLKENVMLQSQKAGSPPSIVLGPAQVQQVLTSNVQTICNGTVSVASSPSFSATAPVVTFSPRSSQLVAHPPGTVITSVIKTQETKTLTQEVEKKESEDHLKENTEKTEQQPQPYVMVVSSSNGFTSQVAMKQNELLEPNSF

Take AAATGC: the binding signal in the assay with FLI1 was 1.17 fold enrichment (6-mer frequency, TF over GST control); in the assay with ELK1 it was 1.29 fold enrichment (6-mer frequency, TF over GST control); with GABPA, 1.25 fold enrichment (6-mer frequency, TF over GST control); with ERG it was 1.3 fold enrichment (6-mer frequency, TF over GST control); with ELF1 it was 1.25 fold enrichment (6-mer frequency, TF over GST control); with EHF it was 1.25 fold enrichment (6-mer frequency, TF over GST control). The binding signal in the assay with SPI1 is 1.48 fold enrichment (6-mer frequency, TF over GST control); with SPIB, 1.18 fold enrichment (6-mer frequency, TF over GST control); with ELK3 it was 1.18 fold enrichment (6-mer frequency, TF over GST control); with FEV, 1.35 fold enrichment (6-mer frequency, TF over GST control); in the assay with ETV5, 1.34 fold enrichment (6-mer frequency, TF over GST control); with HSF1 it was 1.09 fold enrichment (6-mer frequency, TF over GST control). Further, the binding signal in the assay with SPIC was 1.13 fold enrichment (6-mer frequency, TF over GST control); with ELF4, 1.23 fold enrichment (6-mer frequency, TF over GST control); with ELK4, 1.37 fold enrichment (6-mer frequency, TF over GST control); with ETV2, 1.23 fold enrichment (6-mer frequency, TF over GST control); with ELF3, 1.35 fold enrichment (6-mer frequency, TF over GST control); with CRX, 1.19 fold enrichment (6-mer frequency, TF over GST control). Further, the binding signal with ETV1 was 1.26 fold enrichment (6-mer frequency, TF over GST control).
